# Several values for one entry are separate records, joined by “and”; a condition that tells them apart may be missing. Equal values may be shown once. Read-outs that look alike come from different tables or passages of the source.
# Key:
# NEK6 = conditions: concentration: 1 μM, replicates: in singlicate; n = 1
# NEK7 = conditions: concentration: 1 μM, replicates: in singlicate, n = 1
# NEK9 = conditions: concentration: 1 μM, replicates: in singlicate, n = 1
# NIK = system: T1, NIK; conditions: concentration: 1 μM, replicates: in singlicate, n = 1
# T1 construct: gene MAP3K14
# NIM1 = system: T2, NIM1; conditions: concentration: 1 μM, replicates: in singlicate, n = 1
# T2 construct: gene MGC42105
# NLK = conditions: concentration: 1 μM, replicates: in singlicate, n = 1
# OSR1 = system: T3, OSR1; conditions: concentration: 1 μM, replicates: in singlicate; n = 1
# T3 construct: gene OXSR1
# PAK1 = conditions: concentration: 1 μM, replicates: in singlicate, n = 1
# PAK2 = conditions: concentration: 1 μM, replicates: in singlicate, n = 1
# PAK3 = conditions: concentration: 1 μM, replicates: in singlicate, n = 1
# PAK4 = conditions: concentration: 1 μM, replicates: in singlicate, n = 1
# PAK6 = conditions: concentration: 1 μM, replicates: in singlicate, n = 1
# PAK7 = conditions: concentration: 1 μM, replicates: in singlicate; n = 1
# PCTK1 = system: T4, PCTK1; conditions: concentration: 1 μM, replicates: in singlicate; n = 1
# T4 construct: gene CDK16
# PCTK2 = system: T5, PCTK2; conditions: concentration: 1 μM, replicates: in singlicate, n = 1
# T5 construct: gene CDK17
# PCTK3 = system: T6, PCTK3; conditions: concentration: 1 μM, replicates: in singlicate, n = 1
# T6 construct: gene CDK18
# PDGFRA = conditions: concentration: 1 μM, replicates: in singlicate, n = 1
# PDGFRB = conditions: concentration: 1 μM, replicates: in singlicate, n = 1
# PDPK1 = conditions: concentration: 1 μM, replicates: in singlicate, n = 1
# PFTAIRE2 = conditions: concentration: 1 μM, replicates: in singlicate, n = 1
# 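Note: KINOMEscan kinase panel screen.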
smiles,measurement,setting,value
O=C(Nc1cccc(-c2nn3ncccc3c2-c2ccnc(Nc3cccc(C(F)(F)F)c3)n2)c1)c1c(F)cccc1F [GSK299495],%Inh,NEK6,0%
same,%Inh,NEK7,0%
same,%Inh,NEK9,0%
same,%Inh,NIK,0%
same,%Inh,NIM1,25%
same,%Inh,NLK,70%
same,%Inh,OSR1,23%
same,%Inh,PAK1,0%
same,%Inh,PAK2,0%
same,%Inh,PAK3,10%
same,%Inh,PAK4,0%
same,%Inh,PAK6,0%
same,%Inh,PAK7,0%
same,%Inh,PCTK1,6%
same,%Inh,PCTK2,0%
same,%Inh,PCTK3,23%
same,%Inh,PDGFRA,0%
same,%Inh,PDGFRB,99.7%
same,%Inh,PDPK1,0%
same,%Inh,PFTAIRE2,0%
O=C(Nc1n[nH]c2cc(-c3cccc(F)c3)ccc12)C1CC1 [SB-735464],%Inh,NEK6,3%
same,%Inh,NEK7,0%
same,%Inh,NEK9,0%
same,%Inh,NIK,9%
same,%Inh,NIM1,12%
same,%Inh,NLK,86%
same,%Inh,OSR1,0%
same,%Inh,PAK1,0%
same,%Inh,PAK2,30%
same,%Inh,PAK3,44%
same,%Inh,PAK4,0%
same,%Inh,PAK6,0%
same,%Inh,PAK7,0%
same,%Inh,PCTK1,5%
same,%Inh,PCTK2,6%
same,%Inh,PCTK3,0%
same,%Inh,PDGFRA,42%
same,%Inh,PDGFRB,67%
same,%Inh,PDPK1,0%
same,%Inh,PFTAIRE2,26%
Fc1ccc(-c2nn3c(OCC(F)(F)F)cccc3c2-c2ccncc2)cc1 [GW514784],%Inh,NEK6,0%
same,%Inh,NEK7,0%
same,%Inh,NEK9,4%
same,%Inh,NIK,56%
same,%Inh,NIM1,0%
same,%Inh,NLK,65%
same,%Inh,OSR1,20%
same,%Inh,PAK1,0%
same,%Inh,PAK2,0%
same,%Inh,PAK3,0%
same,%Inh,PAK4,0%
same,%Inh,PAK6,0%
same,%Inh,PAK7,16%
same,%Inh,PCTK1,0%
same,%Inh,PCTK2,15%
same,%Inh,PCTK3,0%
same,%Inh,PDGFRA,0%
same,%Inh,PDGFRB,21%
same,%Inh,PDPK1,0%
same,%Inh,PFTAIRE2,7%
N#Cc1c(N2CCOCC2)sc(-c2ccn[nH]2)c1-c1ccc(Cl)cc1,%Inh,NEK6,17%
same,%Inh,NEK7,0%
same,%Inh,NEK9,0%
same,%Inh,NIK,8%
same,%Inh,NIM1,54%
same,%Inh,NLK,0%
same,%Inh,OSR1,0%
same,%Inh,PAK1,10%
same,%Inh,PAK2,17%
same,%Inh,PAK3,27%
same,%Inh,PAK4,15%
same,%Inh,PAK6,29%
same,%Inh,PAK7,0%
same,%Inh,PCTK1,0%
same,%Inh,PCTK2,0%
same,%Inh,PCTK3,7%
same,%Inh,PDGFRA,3%
same,%Inh,PDGFRB,12%
same,%Inh,PDPK1,0%
same,%Inh,PFTAIRE2,0%
Cl.Cl.Cl.Fc1ccc(-c2ncn(C3CCNCC3)c2-c2ccnc(Nc3ccccc3)n2)cc1 [SB-238039],%Inh,NEK6,0%
same,%Inh,NEK7; 1 µM,0% and 24%
same,%Inh,NEK9; 1 µM,0% and 19%
same,%Inh,NIK; 1 µM,5% and 12%
same,%Inh,NIM1; 1 µM,35% and 19%
same,%Inh,NLK; 1 µM,90.5% and 89%
same,%Inh,OSR1,14%
same,%Inh,PAK1; 1 µM,16% and 0%
same,%Inh,PAK2; 1 µM,51% and 14%
same,%Inh,PAK3; 1 µM,43% and 50%
same,%Inh,PAK4; 1 µM,9% and 12%
same,%Inh,PAK6; 1 µM,0% and 11%
same,%Inh,PAK7,10%
same,%Inh,PCTK1,0%
same,%Inh,PCTK2; 1 µM,0% and 4%
same,%Inh,PCTK3; 1 µM,0% and 6%
same,%Inh,PDGFRA; 1 µM,0% and 26%
same,%Inh,PDGFRB; 1 µM,52% and 13%
same,%Inh,PDPK1; 1 µM,6% and 0%
same,%Inh,PFTAIRE2; 1 µM,0% and 21%
Cc1nnc(-c2ccc3ncc(-c4ccc(S(C)=O)cc4)n3c2)o1 (stereo not shown),%Inh,NEK6,12%
same,%Inh,NEK7,0%
same,%Inh,NEK9,0%
same,%Inh,NIK,0%
same,%Inh,NIM1,0%
same,%Inh,NLK,0%
same,%Inh,OSR1,9%
same,%Inh,PAK1,17%
same,%Inh,PAK2,3%
same,%Inh,PAK3,0%
same,%Inh,PAK4,0%
same,%Inh,PAK6,0%
same,%Inh,PAK7,5%
same,%Inh,PCTK1,14%
same,%Inh,PCTK2,0%
same,%Inh,PCTK3,0%
same,%Inh,PDGFRA,42%
same,%Inh,PDGFRB,80%
same,%Inh,PDPK1,0%
same,%Inh,PFTAIRE2,0%
c1ccc(-c2n[nH]cc2-c2ccnc3ccccc23)nc1 [GW271431],%Inh,NEK6,0%
same,%Inh,NEK7,0%
same,%Inh,NEK9,58%
same,%Inh,NIK,4%
same,%Inh,NIM1,21%
same,%Inh,NLK,58%
same,%Inh,OSR1,13%
same,%Inh,PAK1,16%
same,%Inh,PAK2,20%
same,%Inh,PAK3,6%
same,%Inh,PAK4,0%
same,%Inh,PAK6,11%
same,%Inh,PAK7,8%
same,%Inh,PCTK1,0%
same,%Inh,PCTK2,0%
same,%Inh,PCTK3,20%
same,%Inh,PDGFRA,0%
same,%Inh,PDGFRB,20%
same,%Inh,PDPK1,0%
same,%Inh,PFTAIRE2,36%
[2H]C([2H])(c1cccc(C(F)(F)F)c1C)n1ccn2c(=O)nc(N3CCOCC3)cc12 [GSK2336394],%Inh,NEK6,0%
same,%Inh,NEK7,0%
same,%Inh,NEK9,53%
same,%Inh,NIK,0%
same,%Inh,NIM1,13%
same,%Inh,NLK,0%
same,%Inh,OSR1,9%
same,%Inh,PAK1,0%
same,%Inh,PAK2,12%
same,%Inh,PAK3,13%
same,%Inh,PAK4,0%
same,%Inh,PAK6,0%
same,%Inh,PAK7,0%
same,%Inh,PCTK1,4%
same,%Inh,PCTK2,0%
same,%Inh,PCTK3,11%
same,%Inh,PDGFRA,0%
same,%Inh,PDGFRB,15%
same,%Inh,PDPK1,0%
same,%Inh,PFTAIRE2,0%
